Reference: PubChem BioAssay (EPA / NIEHS)
Calls of active or inactive are those of the source. How the source made its calls: active means hit-call score of the fitted dose curve at least 0.9, where 1 is the maximum; inactive means score below 0.9.

What was measured:
[1] = read-out: Monokine induced gamma interferon (MIG), CXCL9 (gene 4283); experiment: BSK_hDFCGF_MIG: BioMAP Diversity Plus: hDFCGF Assay for Monokine induced gamma interferon (MIG) Biomarker Activity (AID 2283063); conditions: primary human foreskin fibroblasts; actives raise or lower the signal
Summary of the method: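 Endpoint derived by bidirectional fitting relative to DMSO; MIG quantified via ELISA in primary human foreskin fibroblasts harvested 24 h after dosing.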

[2] = read-out: Matrix Metallopeptidase 1 (MMP1), MMP1 (gene 4312); experiment: BSK_hDFCGF_MMP1: BioMAP Diversity Plus: hDFCGF Assay for Matrix Metallopeptidase 1 (MMP1) Biomarker Activity (AID 2283064); conditions: primary human foreskin fibroblasts; actives raise or lower the signal
Summary of the method: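 hDFCGF primary fibroblasts (human foreskin); chemical added; 24 h; MMP1 by ELISA; bidirectional fit vs DMSO.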

[3] = read-out: Vascular cell adhesion molecule 1 (VCAM1), VCAM1 (gene 7412); experiment: BSK_hDFCGF_VCAM1: BioMAP Diversity Plus: hDFCGF Assay for Vascular cell adhesion molecule 1 (VCAM1) Biomarker Activity (AID 2283065); conditions: primary human foreskin fibroblasts; actives raise or lower the signal
Summary of the method: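 Measured after 24 h chemical treatment of primary human skin fibroblasts, VCAM-1 was detected by ELISA and concentration-response analysed in both directions versus DMSO vehicle.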

[4] = read-out: Plasminogen activator inhibitor-1 (PAI1), SERPINE1 (gene 5054); experiment: BSK_hDFCGF_PAI1: BioMAP Diversity Plus: hDFCGF Assay for Plasminogen activator inhibitor-1 (PAI1) Biomarker Activity (AID 2283066); conditions: primary human foreskin fibroblasts; actives raise or lower the signal
Summary of the method: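 Primary dermal fibroblasts (human foreskin), hDFCGF system; compound 24 h; PAI-1 by ELISA; bidirectional fit vs DMSO control.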

[5] = read-out: Intercellular Adhesion Molecule 1 (ICAM1), ICAM1 (gene 3383); experiment: BSK_KF3CT_ICAM1: BioMAP Diversity Plus: KF3CT Assay for Intercellular Adhesion Molecule 1 (ICAM1) Biomarker Activity (AID 2283067); conditions: primary human keratinocytes with fibroblasts; actives raise or lower the signal
Summary of the method: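 Bidirectional curve fitting against a DMSO baseline was applied to ICAM-1 ELISA signal from primary human skin co-cultures harvested 24 h after treatment, with SRB staining of parallel wells for overt cytotoxicity.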

[6] = read-out: Interferon-gamma inducible Protein 10 (IP10), CXCL10 (gene 3627); experiment: BSK_KF3CT_IP10: BioMAP Diversity Plus: KF3CT Assay for Interferon-gamma inducible Protein 10 (IP10) Biomarker Activity (AID 2283068); conditions: primary human keratinocytes with fibroblasts; actives raise or lower the signal
Summary of the method: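 Human keratinocyte plus foreskin fibroblast primary co-culture exposed to test chemical for 24 h; IP-10 measured by ELISA. Concentration-response fitted bidirectionally against DMSO control as baseline.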

[7] = BSK_KF3CT_SRB: Viability Assessment in the BioMAP Diversity Plus: KF3CT Assay (AID 2283069); conditions: primary human keratinocytes with fibroblasts;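 further: total protein by sulforhodamine B staining as a cytotoxicity measure; read 24 h after compound addition; fitted for both signal gain and loss against DMSO baseline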
Summary of the method: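 Keratinocytes co-cultured with foreskin fibroblasts (human primary); chemical added, 24 h; fix 10% TCA, stain 0.1% SRB, A560. Bidirectional fit vs DMSO.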

[8] = read-out: Interleukin-1 alpha (IL1a), IL1A (gene 3552); experiment: BSK_KF3CT_IL1a: BioMAP Diversity Plus: KF3CT Assay for Interleukin-1 alpha (IL1a) Biomarker Activity (AID 2283070); conditions: primary human keratinocytes with fibroblasts; actives raise or lower the signal
Summary of the method: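 Chemicals were dosed onto co-cultured human keratinocytes and foreskin fibroblasts, IL-1a was quantified by ELISA at 24 h, and activity was fitted in both directions relative to DMSO controls.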

[9] = read-out: TIMP metallopeptidase inhibitor 2 (TIMP2), TIMP2 (gene 7077); experiment: BSK_KF3CT_TIMP2: BioMAP Diversity Plus: KF3CT Assay for TIMP metallopeptidase inhibitor 2 (TIMP2) Biomarker Activity (AID 2283071); conditions: primary human keratinocytes with fibroblasts; actives raise or lower the signal
Summary of the method: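 Cells: human keratinocytes co-cultured with foreskin fibroblasts. Treat with chemical, 24 h. Measure TIMP-2 by ELISA; fit curves bidirectionally vs DMSO baseline.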

[10] = read-out: C-C motif chemokine 2 (Homo sapiens) (UniProt P13500); experiment: BSK_KF3CT_MCP1: BioMAP Diversity Plus: KF3CT Assay for Monocyte Chemoattractant Protein 1 (MCP1/CCL2) Biomarker Activity (AID 2283073); conditions: primary human keratinocytes with fibroblasts; actives raise or lower the signal
Summary of the method: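 Biomarker MCP-1 is measured by ELISA in primary human keratinocytes co-cultured with foreskin fibroblasts, 24 h after chemical treatment; DMSO serves as the negative control and activity baseline.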

[11] = read-out: Matrix Metallopeptidase 9 (MMP9), MMP9 (gene 4318); experiment: BSK_KF3CT_MMP9: BioMAP Diversity Plus: KF3CT Assay for Matrix Metallopeptidase 9 (MMP9) Biomarker Activity (AID 2283074); conditions: primary human keratinocytes with fibroblasts; actives raise or lower the signal
Summary of the method: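 Human keratinocyte/foreskin fibroblast co-culture; compound added; 24 h; MMP-9 by ELISA; bidirectional fit vs DMSO baseline.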

[12] = read-out: urokinase plasminogen activator (uPA), PLAU (gene 5328); experiment: BSK_KF3CT_uPA: BioMAP Diversity Plus: KF3CT Assay for urokinase plasminogen activator (uPA) Biomarker Activity (AID 2283075); conditions: primary human keratinocytes with fibroblasts; actives raise or lower the signal
Summary of the method: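 ELISA readout of uPA, analyzed for signal gain or loss relative to DMSO, from a human primary keratinocyte–foreskin fibroblast co-culture measured 24 h after chemical treatment.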

CD40, CD40 (gene 958) = experiment: BSK_LPS_CD40: BioMAP Diversity Plus: LPS Assay for CD40 Biomarker Activity (AID 2283076); conditions: primary human HUVEC with PBMC; actives raise or lower the signal
Summary of the method: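 Using a multiplexed primary human co-culture (umbilical vein endothelium plus PBMC), CD40 was read by ELISA 24 h after dosing, with cytotoxicity tracked by sulforhodamine B staining of parallel cultures and activity fitted bidirectionally versus DMSO.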

[13] = read-out: E-selectin (Homo sapiens) (UniProt P16581); experiment: BSK_LPS_Eselectin: BioMAP Diversity Plus: LPS Assay for Eselectin Biomarker Activity (AID 2283077); conditions: primary human HUVEC with PBMC; actives raise or lower the signal
Summary of the method: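 Dose chemical onto LPS-driven HUVEC/PBMC co-culture; after 24 h, run ELISA for E-selectin; fit up- and down-going responses relative to DMSO control.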

[14] = read-out: Interleukin-8 (IL8), CXCL8 (gene 3576); experiment: BSK_LPS_IL8: BioMAP Diversity Plus: LPS Assay for Interleukin-8 (IL8) Biomarker Activity (AID 2283078); conditions: primary human HUVEC with PBMC; actives raise or lower the signal
Summary of the method: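 In this LPS system, chemical-treated human umbilical vein endothelium/PBMC co-cultures were harvested at 24 h for IL-8 ELISA.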

[15] = BSK_LPS_SRB: Viability Assessment in the BioMAP Diversity Plus: LPS Assay (AID 2283079); conditions: primary human HUVEC with PBMC;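 further: total protein by sulforhodamine B absorbance as a cytotoxicity measure; measured one day after compound addition; fitted in both directions against DMSO so loss or gain of signal counts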
Summary of the method: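 Cytotoxicity endpoint in human endothelial–PBMC co-culture: 24 h exposure, then SRB (0.1%) staining, 560 nm read.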

[16] = read-out: Interleukin-1 alpha (IL1a), IL1A (gene 3552); experiment: BSK_LPS_IL1a: BioMAP Diversity Plus: LPS Assay for Interleukin-1 alpha (IL1a) Biomarker Activity (AID 2283080); conditions: primary human HUVEC with PBMC; actives raise or lower the signal
Summary of the method: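 Primary human HUVEC and PBMC co-culture stimulated with LPS is dosed and harvested at 24 h. Both increases and decreases in ELISA-measured IL-1a are scored relative to DMSO.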

[17] = read-out: Monocyte Chemoattractant Protein-1 (MCP1), CCL2 (gene 6347); experiment: BSK_LPS_MCP1: BioMAP Diversity Plus: LPS Assay for Monocyte Chemoattractant Protein-1 (MCP1) Biomarker Activity (AID 2283081); conditions: primary human HUVEC with PBMC; actives raise or lower the signal
Summary of the method: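 Values derive from bidirectional fitting against DMSO of ELISA-measured MCP-1 in a human primary endothelial and mononuclear cell co-culture, 24 h after chemical addition under LPS activation.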

[18] = BSK_LPS_PGE2: BioMAP Diversity Plus: LPS Assay for Prostaglandin E2 (PGE2) Biomarker Activity (AID 2283082); conditions: primary human HUVEC with PBMC; actives raise or lower the signal
Summary of the method: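 LPS-activated HUVEC/PBMC co-culture; cmpd dosed, 24 h; PGE2 by ELISA; bidirectional fit vs DMSO; SRB (0.1%, TCA-fixed, 560 nm) in parallel plates for overt cytotox.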

Measured: outcome

Chain of E-selectin (Homo sapiens) (P16581 whole entry, looked up): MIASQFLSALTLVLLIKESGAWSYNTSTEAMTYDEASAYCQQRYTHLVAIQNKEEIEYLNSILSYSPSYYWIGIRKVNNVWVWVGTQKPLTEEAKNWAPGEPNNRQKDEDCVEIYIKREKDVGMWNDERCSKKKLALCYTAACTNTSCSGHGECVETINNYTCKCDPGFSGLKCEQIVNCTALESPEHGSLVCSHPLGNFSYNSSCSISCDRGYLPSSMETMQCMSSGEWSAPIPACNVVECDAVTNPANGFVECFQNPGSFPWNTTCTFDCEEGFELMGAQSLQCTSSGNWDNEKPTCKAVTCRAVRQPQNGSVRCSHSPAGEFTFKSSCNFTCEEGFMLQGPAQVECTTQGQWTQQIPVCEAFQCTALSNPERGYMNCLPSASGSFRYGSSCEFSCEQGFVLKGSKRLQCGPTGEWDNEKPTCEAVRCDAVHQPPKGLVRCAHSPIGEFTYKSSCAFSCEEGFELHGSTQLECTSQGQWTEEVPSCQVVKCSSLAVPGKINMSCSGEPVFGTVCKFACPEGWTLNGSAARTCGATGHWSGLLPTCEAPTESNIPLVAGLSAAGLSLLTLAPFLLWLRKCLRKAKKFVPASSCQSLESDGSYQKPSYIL

S=P(N1CC1)(N1CC1)N1CC1
inactive: all assays above

OCCOCCOCCO
inactive: all assays above

Cn1c(=O)c2[nH]cnc2n(C)c1=O
inactive: all assays above
